ERa coact pot: enhancers of ERα–SRC-1 coactivator binding, primary screen, biochemical, TR-FRET, ERα LBD, low estradiol. coactivator binding (% of control), % at 25.6 µM. 86,000 tested, 1.3% active. TR-FRET ERalpha-LBD/SRC-Cy5 coactivator binding, 2 h; 100 = basal binding, no effect. Estrogen receptor (Homo sapiens), P03372; in the data active = activity above about 200%;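 note: binding measured in presence of low estradiol as agonist stimulus; 0% = peptide alone without receptor and 100% = receptor with peptide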
Target sequence (P03372 whole entry, looked up, the tested form may be a part): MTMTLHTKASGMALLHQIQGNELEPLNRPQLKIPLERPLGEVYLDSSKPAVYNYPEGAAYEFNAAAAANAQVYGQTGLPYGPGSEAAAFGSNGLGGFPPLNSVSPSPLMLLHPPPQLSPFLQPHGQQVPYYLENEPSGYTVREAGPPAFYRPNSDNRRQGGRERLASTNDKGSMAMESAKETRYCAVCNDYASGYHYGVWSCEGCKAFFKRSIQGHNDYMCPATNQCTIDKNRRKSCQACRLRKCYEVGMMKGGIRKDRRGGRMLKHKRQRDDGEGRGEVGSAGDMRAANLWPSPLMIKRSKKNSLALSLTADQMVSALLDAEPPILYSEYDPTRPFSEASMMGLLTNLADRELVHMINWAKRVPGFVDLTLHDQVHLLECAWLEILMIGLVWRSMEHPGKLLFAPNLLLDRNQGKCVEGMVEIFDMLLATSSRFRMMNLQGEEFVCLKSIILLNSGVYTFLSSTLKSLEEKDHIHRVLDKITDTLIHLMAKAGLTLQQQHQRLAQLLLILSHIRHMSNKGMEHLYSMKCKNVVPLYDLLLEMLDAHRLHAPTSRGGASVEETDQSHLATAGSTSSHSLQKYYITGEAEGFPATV
MRP resist rev: reversal of MRP1-mediated doxorubicin resistance, primary screen, H69AR cells, doxorubicin co-treatment; H69AR cells + 2 uM doxorubicin, CellTiter-Glo, 72 h; differential viability (reversal), % at 10 µM; 85,000 tested, 0.04% active;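 active = viability drop by adding the cancer drug above about 55%, with treated viability meeting a 40% cutoff, limit read from the data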;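 note: viability without doxorubicin minus viability with 2 µM doxorubicin for each compound; larger differential means the compound sensitizes cells more to doxorubicin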
MRP-1 activ: H69AR viability gain despite doxorubicin, primary screen, MRP-1 activator project, H69AR cells, CellTiter-Glo; viability rescue; viability increase, % at 10 µM; 140,000 tested, 0.61% active; AID 799, 2007;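 active = viability gain under doxorubicin at or above a set limit, the compound median plus 3 SD, cut at about 4.7% in these data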;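 note: MRP-1 overexpressing cells given doxorubicin 25 µM after compound pretreatment; 18-22 h compound pretreatment then 72 h with doxorubicin before readout; 0% = doxorubicin-only wells and 100% = vehicle-treated cells without doxorubicin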
ERb SRC1 inh: inhibitors of ERβ-SRC1 coactivator interaction, primary screen, biochemical, TR-FRET, ERβ LBD, SRC-1 peptide | TR-FRET ER-beta LBD / SRC1-Cy5 peptide binding; receptor agonist-loaded with 1 µM estradiol | inhibition, % at 25.6 µM | 86,000 tested, 1.3% active;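 active = compounds whose percent inhibition of the receptor-coactivator binding signal exceeds about 50% in the single-dose screen, limit read from the data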;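 note: 0% = receptor plus peptide wells without compound and 100% = peptide-only wells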
ERa coact inh: ERα–SRC-1 coactivator interaction inhibitors, primary screen, biochemical, TR-FRET, ERα LBD, estradiol-bound; TR-FRET ER-alpha LBD / SRC-1 peptide; AID 629, 2007; 86,000 tested, 1.7% active; inhibition, % at 25.6 µM; in the data active = inhibition above about 50%;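 note: 0% = receptor plus peptide control and 100% = peptide only without receptor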
* = called active by the depositor; . = no result given; [ ] = remark or other dose. The list is not random: actives were taken first. Their share in the collection is about 2.7%.

SMILES	ERa coact pot	MRP resist rev	MRP-1 activ	ERb SRC1 inh	ERa coact inh
CCCCSc1nc(SCC(=O)NCc2ccco2)c2c3c(sc2n1)COC(C)(CC)C3 (centres undefined)	.	.	-2	.	.
Cc1c(C(=O)Nc2nnc(C(F)(F)F)s2)oc2ccccc12	135	-20	8.9*	-1	-1
NS(=O)(=O)c1cccnc1Nc1cccc(Cl)c1Cl	.	.	-2	.	.
CCCOc1ccc(OCCOCCN2CCc3ccccc3C2)cc1	.	.	-2	.	.
CN(C)c1ncc(C2=C(Cl)C(=O)C(N3CCCC3)=C(Cl)C2=O)s1	9	-9	-8	94*[fluorescence artefact?]	97*[fluorescence artefact?]
Cc1nc(NC(=S)NC(=O)c2ccccc2)sc1C(=O)N(C)C	.	.	7.7*	.	.
CCCCc1nc(SCC(=O)Nc2cc(C)on2)n[nH]1	110	-6	0	98*[fluorescence artefact?]	-6
N#C/C(=N\Nc1ccc(F)cc1)C(=N)N1CCCCC1	91	12	2	-2	-10
COc1ccc(Cc2nc3ccccc3n2CC(=O)N/N=C/c2ccc(C)cc2O)cc1OC	.	.	3	.	.
O=C(Nc1cccc(C(F)(F)F)c1)Nc1ccc(N2CCCC2)c(S(=O)(=O)Nc2ccccc2Cl)c1	.	.	-4	.	.
Cc1ccc(-n2[nH]c(C)c(/C=N/n3c(C)nc4ccccc4c3=O)c2=O)cc1	111	-15	-3	85*	-1
Cc1cccc(NC(=O)C2CCN(S(=O)(=O)c3cccc4nsnc34)CC2)c1	.	4	.	.	.
Cc1c(C)n(C)c2ccc(C(=O)NCc3cccs3)cc12	129	25	5.5*	10	2
O=C(COC(=O)c1ccc(S(=O)(=O)N2CCOCC2)cc1)Nc1nc(-c2ccccc2)cs1	139	-3	0	35	26
Cc1cccc(NC(=O)Cn2c(=O)n(CCc3c[nH]c4ccccc34)c(=O)c3cccnc32)c1	.	.	-3	.	.
Cc1ccc(NC(=O)CN(c2ccccc2)S(=O)(=O)N(C)C)cc1C	95	2	-1	3	32
CCCc1cc2c(=O)c(-c3ccc4c(c3)OCCO4)coc2cc1OC(=O)c1ccco1	122	-19	1	21	51*
O=C(OCc1cc(=O)n2c(n1)sc1ccccc12)c1ccc2c(=O)n3c(nc2c1)CCC3	29	0	.	49	79*[fluorescence artefact?]
Cc1ccc(Cn2ccc(=O)c(OCc3c(Cl)cccc3Cl)c2C)cc1	98	16	-3	7	5
O=C1C2C3C=CC(C3)C2C(=O)N1c1cccc(N2C(=O)C3C4C=CC(C4)C3C2=O)n1 (centres undefined)	92	8	-1	14	5
Cc1sc(NC(=O)CSc2nnc(-c3ccc(F)cc3)o2)c(C#N)c1C	101	-18	0	20	52*
C=C(C)c1cccc(C(C)(C)NC(=O)N2CCCC2)c1	100	18	-3	-6	-11
CCOC(=O)c1cc2sc(C)cc2n1CC(=O)NCc1ccc(F)cc1	238*[fluorescence artefact?]	-21	-4	34	5
CCC(C)/C(C)=N/NC(=O)c1ccc(CSc2nc3ccccc3s2)cc1 (centres undefined)	.	.	-3	.	.
N#C/C(=N/Nc1ccccc1F)C(=N)N1CCOCC1	.	.	8.1*	.	.
SMILES	ERa coact pot	MRP resist rev	MRP-1 activ	ERb SRC1 inh	ERa coact inh
CCN1C(=O)/C(=c2\o/c(=C3\C=Cc4ccccc4N3CC)c(=O)n2CC)SC1=S	18	-11	-1	36	77*[fluorescence artefact?]
COCCOC(=O)c1c(C)oc2ccc(NS(=O)(=O)c3ccccc3)cc12	106	14	-3	0	0
CCOC(=O)c1sc(NC(=O)Nc2ccccc2)cc1C	.	.	-4	.	.
CSc1nnc(Cc2sc(-c3ccccc3)nc2-c2ccccc2)o1	98	12	1	-5	6
CCn1c(SCC(=O)O)nc2sc3c(c2c1=O)CCC3	6	3	0	91*[fluorescence artefact?]	91*[fluorescence artefact?]
O=CN1CCN(C(=O)c2ccc([N+](=O)[O-])cc2)CC1	.	.	-2	.	.
COc1ccccc1-c1cc(C(=O)NC(C)C)no1	100	7	-2	1	0
C1=C(c2ccc(-c3ccccc3)cc2)Nc2ncnn2C1c1ccco1 (centres undefined)	110	-4	-3	32	69*[fluorescence artefact?]
COc1ccc(N2C(=O)CCC2=O)cc1	45	18	-1	43	52*[fluorescence artefact?]
Cc1ccccc1-c1nc(-c2ccc(NC(=O)c3ccc(Br)o3)cc2)no1	265*	20	-3	39	45
COc1ccc(C)cc1NCC(=O)Nc1ccc(C(C)(C)C)cc1	.	.	-3	.	.
COc1cc(OC)cc(C(=O)Nc2ccc(-n3cnnn3)c(C)c2)c1	127	-10	0	-8	-6
COc1ccc(C2NCCc3c2[nH]c2ccccc32)cc1CSc1nc2ccccc2s1 (centres undefined)	.	.	-6	.	.
CN(C)c1ccc(-c2nnc(-c3ccc(S(=O)(=O)C(F)F)cc3)o2)cc1	241*	9	-2	24	55*[fluorescence artefact?]
CC(C)NC(=O)C1(c2ccccc2)CC1(Cl)Cl (centres undefined)	.	.	0	.	.
COc1ccc(/C=C/C(=O)Nc2nonc2NC(C)=O)cc1	.	.	-1	.	.
CN(c1ccc(C(=O)NCc2ccc3c(c2)OCO3)cc1)S(C)(=O)=O	101	5	-1	81*[fluorescence artefact?]	-2
Cc1ccc(NC(=O)CSc2nc3ccccc3c3nc(CCc4c(C)n[nH]c4C)nn23)cc1F	142	-2	-3	26	54*[fluorescence artefact?]
Cc1sc(NC(=O)CSc2nnc(COc3ccc(Cl)cc3)n2C)c(C#N)c1C	317*[fluorescence artefact?]	6	-3	42	41
COCCN1CCn2c(nc3cc(NC(=O)c4cccs4)ccc32)C1	17	0	0	43	74*[fluorescence artefact?]
COCCN(CCOC)S(=O)(=O)c1ccc(C(=O)Nc2nc(C)c(C(C)=O)s2)cc1	.	.	0	.	.
CCCCCCc1nc2c(=O)[nH]c3ccccc3c2o1	249*[fluorescence artefact?]	6	-3	8	8
CC(=O)c1c(COC(=O)c2ccco2)nc2ccccc2[n+]1[O-]	39	-7	.	61*	64*
Fc1ccc(-c2nnc(-n3nnc4ccccc43)c3ccccc23)cc1	157	4	.	47	58*
CCOC(=O)Cc1ccc(NS(=O)(=O)c2ccc(SC)cc2)cc1	52	9	-2	18	54*
Cn1c(=O)cc(SCC(=O)Nc2cccnc2)c2ccccc21	264*[fluorescence artefact?]	9	0	-10	5
O=C(CSc1nnc(NC(=O)c2ccc(S(=O)(=O)N3CCOCC3)cc2)s1)Nc1ccccc1C(F)(F)F	.	.	-1	.	.
COc1ccccc1/C=C/C=N/n1c(C2CCCCC2)n[nH]c1=S	.	.	4.8*	.	.
CCOC(=O)N1CCN(CC(=O)Nc2ccc(Oc3ccccc3)cc2)CC1	78	-2	-3	29	0

Screening data: PubChem BioAssay, several laboratories
